Values without a mark were called inactive. Records with an inconclusive call do not appear. A call without a number means that no potency is given here. Activity calls are given as the source filed them. Unless noted, calls follow the shape of the dose curve; as a rule, active = well fitted curve in the direction sought with a large enough effect in the repeat runs; inconclusive = weak or mixed curves; inactive = no such curve, though single readings can be large; an effect the other way counts as inactive or inconclusive.
What was measured:
[1] = qHTS assay to identify small molecule agonists of the estrogen receptor beta (ER-beta) signaling pathway - cell viability counter screen (AID 1259380); also: nearly all actives have a fitted effect of over 30% in size; also: potency is read from the fitted curve at half-maximal effect
Procedure, shortened: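 ER-beta-UAS-bla HEK293T cells in medium with 2% charcoal-stripped FBS, pre-incubated 6 hr, then treated 16 hr at 37C. Cytotoxicity read in the same wells by CellTiter-Glo luminescence after 30 min at room temperature.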

[2] = target: Androgen receptor (Homo sapiens) (UniProt P10275); test: qHTS assay to identify small molecule agonists of the androgen receptor (AR) signaling pathway in the presence of an antagonist (AID 1259381; calls by dose curve; also: nearly all actives have a fitted effect of over 15% in size)
Chain of Androgen receptor (Homo sapiens) (P10275 whole entry, looked up): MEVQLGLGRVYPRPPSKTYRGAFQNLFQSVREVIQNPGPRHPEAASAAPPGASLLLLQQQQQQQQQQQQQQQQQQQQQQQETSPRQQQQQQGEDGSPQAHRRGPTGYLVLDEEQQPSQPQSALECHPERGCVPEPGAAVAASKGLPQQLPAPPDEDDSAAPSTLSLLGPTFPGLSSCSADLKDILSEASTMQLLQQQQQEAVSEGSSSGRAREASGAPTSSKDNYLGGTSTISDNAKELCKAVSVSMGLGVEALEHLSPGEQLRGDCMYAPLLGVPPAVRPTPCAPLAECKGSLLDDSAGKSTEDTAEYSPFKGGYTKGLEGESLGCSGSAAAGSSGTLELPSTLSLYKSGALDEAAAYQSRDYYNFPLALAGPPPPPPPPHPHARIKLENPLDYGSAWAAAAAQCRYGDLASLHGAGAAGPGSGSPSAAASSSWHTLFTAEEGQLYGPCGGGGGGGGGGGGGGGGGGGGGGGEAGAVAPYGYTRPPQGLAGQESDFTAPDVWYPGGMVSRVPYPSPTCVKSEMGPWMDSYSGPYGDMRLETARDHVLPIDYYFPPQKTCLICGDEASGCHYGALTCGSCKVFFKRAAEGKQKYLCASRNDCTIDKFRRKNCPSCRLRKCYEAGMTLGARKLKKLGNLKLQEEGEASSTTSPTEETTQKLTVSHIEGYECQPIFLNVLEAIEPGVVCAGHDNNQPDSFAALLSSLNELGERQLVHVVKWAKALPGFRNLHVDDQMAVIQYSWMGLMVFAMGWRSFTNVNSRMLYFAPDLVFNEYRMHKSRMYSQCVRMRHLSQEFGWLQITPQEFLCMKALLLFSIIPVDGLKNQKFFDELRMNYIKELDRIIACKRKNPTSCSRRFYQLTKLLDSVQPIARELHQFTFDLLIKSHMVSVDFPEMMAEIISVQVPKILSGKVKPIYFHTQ
Procedure, shortened: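 MDA-kb2 cells carrying MMTV-luciferase (AR/GR responsive), 3,000 cells/well, co-treated with 3.0 uM nilutamide final. Compounds at 15 concentrations, 16 hr at 37C without CO2. Luciferase luminescence read after 30 min with ONE-Glo.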

[3] = qHTS assay to identify small molecule antagonists of the estrogen receptor beta (ER-beta) signaling pathway - cell viability counter screen (AID 1259382); also: nearly all actives have a fitted effect of over 55% in size; also: potency is read from the fitted curve at half-maximal effect;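 as to activity change, negative = cytotoxicity: HEK293T cells carrying ER-beta-UAS-bla reporter stimulated with estradiol; series mostly up to about 92 µM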
Procedure, shortened: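 ER-beta-UAS-bla HEK293T cells in 2% charcoal-stripped FBS medium, treated with compound plus 1 nM 17-beta-estradiol for 16 h at 37C. Viability read by CellTiter-Glo luminescence after 30 min at room temperature in the same wells.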

[4] = qHTS assay to identify small molecule agonists or antagonists of the thyroid stimulating hormone receptor (TSHR) signaling pathway - wild type cell line counter screen (AID 1259384; calls by dose curve)
Procedure, shortened: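 Wild-type Hek293 cells, 800/well, 18 h at 37C, then compound with Ro20-1724 for 30 min RT. cAMP by HTRF (cAMP-d2/anti-cAMP cryptate), 1 h RT, fluorescence read. 15 concentrations, triplicates.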

[5] = target: Thyrotropin receptor (Homo sapiens) (UniProt P16473); test: qHTS assay to identify small molecule antagonists of the thyroid stimulating hormone receptor (TSHR) signaling pathway (AID 1259385; calls by dose curve; also: nearly all actives have a fitted effect of over 20% in size)
Chain of Thyrotropin receptor (Homo sapiens) (P16473 whole entry, looked up): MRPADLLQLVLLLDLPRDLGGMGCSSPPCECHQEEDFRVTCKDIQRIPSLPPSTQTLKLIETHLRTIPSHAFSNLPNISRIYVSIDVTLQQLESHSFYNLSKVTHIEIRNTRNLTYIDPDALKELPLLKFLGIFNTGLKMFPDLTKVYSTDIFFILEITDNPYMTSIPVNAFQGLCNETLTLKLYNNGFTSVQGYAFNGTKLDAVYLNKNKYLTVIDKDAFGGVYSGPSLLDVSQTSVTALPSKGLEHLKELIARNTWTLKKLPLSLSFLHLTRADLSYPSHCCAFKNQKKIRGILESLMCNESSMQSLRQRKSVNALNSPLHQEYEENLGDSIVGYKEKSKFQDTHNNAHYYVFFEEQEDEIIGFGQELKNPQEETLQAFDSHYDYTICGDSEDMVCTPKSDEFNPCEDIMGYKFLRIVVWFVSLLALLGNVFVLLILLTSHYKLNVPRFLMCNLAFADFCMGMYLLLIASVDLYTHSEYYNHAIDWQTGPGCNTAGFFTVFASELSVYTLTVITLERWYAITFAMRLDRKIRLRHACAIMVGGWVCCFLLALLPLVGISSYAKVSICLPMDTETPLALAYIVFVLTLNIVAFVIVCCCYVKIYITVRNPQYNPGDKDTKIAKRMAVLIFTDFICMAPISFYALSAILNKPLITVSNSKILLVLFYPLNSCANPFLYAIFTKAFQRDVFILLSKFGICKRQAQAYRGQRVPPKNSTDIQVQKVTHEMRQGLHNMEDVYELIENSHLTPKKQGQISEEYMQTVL
Procedure, shortened: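 TSHR-HEK293 cells (800/well) plated 18 h, then compounds with Ro20-1724 and TSH at 1.5 ng/mL final, 30 min at room temperature. cAMP quantified by HTRF (cAMP-d2/anti-cAMP-cryptate, 1 h); 15 concentrations in triplicate.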

[6] = qHTS assay to identify small molecule agonists of the estrogen receptor alpha (ER-alpha) signaling pathway in the presence of an antagonist - cell viability counter screen (AID 1259386);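 also: series mostly up to about 92 µM; cells exposed to compounds for 22 h at 37 °C before the viability read; nearly all actives have a fitted effect of over 30% in size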
Procedure, shortened: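 Cell viability in VM7Luc4E2 cells (endogenous full-length ER-alpha) measured by CellTiter-Fluor fluorescence in the same wells as the luciferase screen. Cells pre-cultured 5 days in charcoal-stripped serum, then treated 22 h with compounds at 15 concentrations plus 10.0nM ICI-182,780.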

[7] = target: Progesterone receptor (Homo sapiens) (UniProt P06401); test: qHTS assay to identify small molecule agonists of the progesterone receptor (PR) signaling pathway (AID 1346784; calls by dose curve; also: nearly all actives have a fitted effect of over 30% in size)
Chain of Progesterone receptor (Homo sapiens) (P06401 whole entry, looked up): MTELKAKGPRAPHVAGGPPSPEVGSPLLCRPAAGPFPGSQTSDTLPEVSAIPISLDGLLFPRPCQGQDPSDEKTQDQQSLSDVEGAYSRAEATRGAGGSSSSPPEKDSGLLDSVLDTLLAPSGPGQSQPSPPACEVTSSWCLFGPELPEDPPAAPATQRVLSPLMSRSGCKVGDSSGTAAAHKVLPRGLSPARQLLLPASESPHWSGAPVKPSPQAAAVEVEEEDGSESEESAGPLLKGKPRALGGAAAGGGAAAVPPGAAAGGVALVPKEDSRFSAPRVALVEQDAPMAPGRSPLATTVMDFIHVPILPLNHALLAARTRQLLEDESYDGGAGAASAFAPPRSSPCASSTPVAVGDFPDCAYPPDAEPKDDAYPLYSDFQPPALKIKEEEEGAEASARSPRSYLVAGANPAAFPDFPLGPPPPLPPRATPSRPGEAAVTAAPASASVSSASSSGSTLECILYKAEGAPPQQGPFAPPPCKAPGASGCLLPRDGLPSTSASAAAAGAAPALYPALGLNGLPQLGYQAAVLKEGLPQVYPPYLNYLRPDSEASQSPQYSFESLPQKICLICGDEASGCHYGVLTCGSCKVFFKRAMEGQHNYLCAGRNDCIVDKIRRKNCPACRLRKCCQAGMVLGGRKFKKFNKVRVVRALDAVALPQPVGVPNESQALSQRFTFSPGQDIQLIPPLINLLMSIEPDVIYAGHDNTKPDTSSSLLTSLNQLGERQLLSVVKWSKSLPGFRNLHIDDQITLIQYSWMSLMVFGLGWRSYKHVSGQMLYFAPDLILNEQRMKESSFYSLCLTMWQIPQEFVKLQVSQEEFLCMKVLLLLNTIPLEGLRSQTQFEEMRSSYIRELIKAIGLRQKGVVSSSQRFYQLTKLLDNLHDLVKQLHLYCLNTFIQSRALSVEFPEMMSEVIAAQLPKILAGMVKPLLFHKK
Procedure, shortened: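 Seed PR-UAS-bla HEK 293T cells (2% charcoal-stripped FBS), incubate 6 hr at 37C; add compounds in DMSO, 16 hr at 37C; add LiveBLAzer B/G substrate, 2 hr RT; read fluorescence intensity.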

[8] = qHTS assay to identify small molecule antagonists of the progesterone receptor (PR) signaling pathway - cell viability counter screen (AID 1346798); also: nearly all actives have a fitted effect of over 50% in size; also: potency is read from the fitted curve at half-maximal effect; as to activity change, negative = cytotoxicity: series mostly up to about 92 µM
Procedure, shortened: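 Measures cytotoxicity in parallel with the PR antagonist reporter read: HEK293T PR-UAS-bla cells get compound and R5020 for 16 hr, and remaining viable cells are quantified by CellTiter-Glo luminescence.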

[9] = qHTS assay to identify small molecule agonists of the progesterone receptor (PR) signaling pathway - cell viability counter screen (AID 1346799; calls by dose curve; also: nearly all actives have a fitted effect of over 45% in size; also: potency is read from the fitted curve at half-maximal effect)
Procedure, shortened: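 Using the same plates as the PR reporter screen, HEK293T PR-UAS-bla cells received compounds for 16 hr at 37C and were then lysed with CellTiter-Glo; luminescence was read 30 min later at room temperature.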

[10] = qHTS assay to identify small molecule antagonists of the TGF-beta/Smad signaling pathway - cell viability counter screen (AID 1346824); also: nearly all actives have a fitted effect of over 50% in size
Procedure, shortened: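 SBE-bla HEK 293T cells, incubated overnight, then compound plus 0.25 ng/mL TGF-beta1 (stock added) for 5 hr at 37 C. Viability was read in the same wells by CellTiter-Glo luminescence after 30 min at room temperature.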

[11] = qHTS assay to identify small molecule agonists of the TGF-beta/Smad signaling pathway - cell viability counter screen (AID 1346829); also: top concentration of the series differs between compounds; nearly all actives have a fitted effect of over 45% in size
Procedure, shortened: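 Same-well cytotoxicity: CellTiter-Glo added after the 2 hr room-temperature beta-lactamase substrate step, luminescence measured 30 min later; cells had 5 hr of compound at 37 C.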

[12] = qHTS assay to identify small molecule agonists of the TGF-beta/Smad signaling pathway (AID 1346859; active = well fitted activation curve with a large enough effect in the signal ratio in the repeat runs, not every such curve was filed as active; the % refers to the signal ratio; also: series mostly up to about 77 µM)
Procedure, shortened: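 Beta-lactamase reporter activity downstream of Smad binding elements was measured in stably transfected HEK 293T cells; compounds were incubated for 5 hr, substrate for 2 hr at room temperature.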

[13] = target: Thyrotropin-releasing hormone receptor (Homo sapiens) (UniProt P34981); test: qHTS assay to identify small molecule antagonists of the thyrotropin-releasing hormone receptor (TRHR) signaling pathway (AID 1346877; active = well fitted inhibition curve with a large enough effect in the repeat runs, not every such curve was filed as active; also: series mostly up to about 51 µM)
Chain of Thyrotropin-releasing hormone receptor (Homo sapiens) (P34981 whole entry, looked up): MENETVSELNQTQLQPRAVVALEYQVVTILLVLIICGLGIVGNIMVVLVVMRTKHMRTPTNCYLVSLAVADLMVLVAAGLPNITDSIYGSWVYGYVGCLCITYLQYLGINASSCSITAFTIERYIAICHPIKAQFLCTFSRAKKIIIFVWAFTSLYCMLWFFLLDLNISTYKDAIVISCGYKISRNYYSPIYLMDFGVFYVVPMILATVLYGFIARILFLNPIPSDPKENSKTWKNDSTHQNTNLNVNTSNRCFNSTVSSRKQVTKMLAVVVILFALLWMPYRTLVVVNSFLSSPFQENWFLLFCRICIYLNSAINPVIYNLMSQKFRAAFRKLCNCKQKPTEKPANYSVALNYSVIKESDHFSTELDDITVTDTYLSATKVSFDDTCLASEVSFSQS
Procedure, shortened: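 TRHR-expressing HEK293 cells loaded with calcium dye for 2 h at 37 C; compounds pre-incubated 5 min at room temperature before TRH challenge at 1 nM final. Intracellular calcium fluorescence read kinetically for 3 min; 15 concentrations in triplicate.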

[14] = target: Thyrotropin-releasing hormone receptor (Homo sapiens) (UniProt P34981); test: qHTS assay to identify small molecule agonists of the thyrotropin-releasing hormone receptor (TRHR) signaling pathway (AID 1346891; calls by dose curve; also: series mostly up to about 58 µM)
Procedure, shortened: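 Overnight-plated (18 h, 37 °C, 5% CO2) TRHR-Hek293 cells; 2 h calcium dye at 37 °C; compound in DMSO; 3-min kinetic fluorescence read.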

[15] = Human pregnane X receptor (PXR) small molecule agonists, qHTS cell viability counter screen (AID 1346977); also: nearly all actives have a fitted effect of over 50% in size; also: potency is read from the fitted curve at half-maximal effect
Procedure, shortened: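 After a 5hr pre-incubation, PXR-Luc HepG2 cells received compounds plus positive control in DMSO and were kept 24hr at 37C. Cell viability was quantified by fluorescence from CellTiter-Fluor added for the final hour.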

[16] = Caspase-3/7 induction in HepG2 cells by small molecules, qHTS assay (AID 1346978); also: nearly all actives have a fitted effect of over 15% in size; also: potency is read from the fitted curve at half-maximal effect
Procedure, shortened: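 Wild-type HepG2 cells, 2,000/well, settled 5 hr at 37 C and 5% CO2, then compound-treated for 17 hr; caspase-3/7 activity read by luminescent Caspase-Glo 3/7 after 30 min at room temperature.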

[17] = Caspase-3/7 induction in CHO-K1 cells by small molecules, qHTS cell viability counter screen (AID 1346979); also: nearly all actives have a fitted effect of over 35% in size; also: potency is read from the fitted curve at half-maximal effect
Procedure, shortened: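 Multiplexed with Caspase-Glo 3/7 in CHO-K1 cells, this counter screen added CellTiter-Fluor after 16hr of compound exposure and recorded fluorescence 1hr later.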

[18] = Caspase-3/7 induction in CHO-K1 cells by small molecules, qHTS assay (AID 1346980); also: nearly all actives have a fitted effect of over 15% in size; also: potency is read from the fitted curve at half-maximal effect
Procedure, shortened: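 Wild-type CHO-K1 cells exposed to compounds for 17hr at 37 C, 5% CO2. Caspase-3/7 activity then measured by Caspase-Glo 3/7 luminescence after 30min at room temperature.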

[19] = target: Progesterone receptor (Homo sapiens) (UniProt P06401); test: qHTS assay to identify small molecule antagonists of the progesterone receptor (PR) signaling pathway (AID 1346795; active = well fitted inhibition curve with a large enough effect in the signal ratio in the repeat runs, not every such curve was filed as active; the % refers to the signal ratio)
Procedure, shortened: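 Screening used a GripTite HEK293T line with PR-responsive UAS-beta-lactamase. Cells were challenged with compound in the presence of 1 nM R5020 final for 16 hr at 37C; B/G FRET substrate, 2 hr room temperature, fluorescence.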

## CCCCCCCCSCc1cc(C)c(O)c(CSCCCCCCCC)c1
[1]
  Potency: inactive
[2]
  Potency: inactive
[3]
  Potency: inactive
[4]
  Potency: inactive
[5]
  Potency: inactive
[6]
  Potency: inactive
[7]
  outcome: inactive
[8]
  Potency: inactive
[9]
  Potency: inactive
[10]
  Potency: inactive
[11]
  Potency: inactive
[12]
  outcome: inactive
[13]
  Potency: inactive
[14]
  Potency: inactive
[15]
  Potency: inactive
[16]
  Potency: inactive
[17]
  Potency: 68.6 µM (active)
[18]
  Potency: inactive

## CC1(C)[C@H](C(=O)OCc2cccc(Oc3ccccc3)c2)[C@@H]1C=C(Cl)Cl
[1]
  Potency: inactive
[2]
  Potency: inactive
[3]
  Potency: inactive
[4]
  Potency: inactive
[5]
  Potency: inactive
[6]
  Potency: inactive
[7]
  outcome: inactive
[8]
  Potency: inactive
[9]
  Potency: inactive
[10]
  Potency: inactive
[12]
  outcome: inactive
[14]
  Potency: inactive
[15]
  Potency: inactive
[16]
  Potency: inactive
[17]
  Potency: inactive
[18]
  Potency: inactive

## CCCCNc1ccc(NCCCC)c2c1C(=O)c1ccccc1C2=O
[1]
  activity change, negative = cytotoxicity: 6.16% [at 19 µM]
[2]
  activation: -0.623% [at 19 µM]
[3]
  activity change, negative = cytotoxicity: 15.6% [at 19 µM]
[4]
  cAMP activity change: -7.38% [at 18.9 µM, hits give high values]
[5]
  activity change, negative = inhibition: -5.35% [at 19 µM]
[7]
  activation: 0% [at 19 µM]
[8]
  activity change, negative = cytotoxicity: -7.34% [at 18.9 µM]
[9]
  activity change, negative = cytotoxicity: -18.3% [at 19 µM]
[10]
  viability change, negative = cytotoxic: 4.33% [at 15.8 µM]
[11]
  activity change, negative = cytotoxicity: 2.74% [at 15.8 µM]
[12]
  activation: 0.206% [at 15.8 µM]
[14]
  activation: -0.167% [at 11.8 µM]
[15]
  activity change, negative = cytotoxicity: -9.38% [at 19 µM]
[16]
  caspase activation: -1.98% [at 19 µM]
[17]
  Potency: 13 µM (active)
[18]
  caspase-3/7 activation: 2.79% [at 19 µM]

## Cc1cc(F)ccc1-c1cc(N2CC[C@@H](O)[C@H]2CO)ncc1N(C)C(=O)C(C)(C)c1cc(C(F)(F)F)cc(C(F)(F)F)c1
[1]
  Potency: 47.8 µM (active)
[2]
  Potency: inactive
[3]
  Potency: 53.6 µM (active)
[4]
  Potency: inactive
[5]
  Potency: inactive
[6]
  Potency: inactive
[8]
  Potency: inactive
[10]
  Potency: inactive
[11]
  Potency: inactive
[14]
  Potency: inactive
[15]
  Potency: 38 µM (active)
[16]
  Potency: 38 µM (active)
[18]
  Potency: 38 µM (active)

## CC/C(=C(/c1ccc(O)cc1)c1ccc(OCCN(C)C)cc1)c1ccccc1
[1]
  Potency: 32 µM (active)
[2]
  Potency: inactive
[3]
  Potency: 28.5 µM (active)
[4]
  Potency: inactive
[5]
  Potency: inactive
[8]
  Potency: 32 µM (active)
[9]
  Potency: 18 µM (active)
[14]
  Potency: inactive
[15]
  Potency: 18 µM (active)
[16]
  Potency: 40.3 µM (active)
[17]
  Potency: 32 µM (active)

## C=C1CC[C@H]2O[C@]2(C)CC[C@@H]2[C@@H]1CC2(C)C
[1]
  Potency: inactive
[2]
  Potency: inactive
[3]
  Potency: inactive
[4]
  Potency: inactive
[5]
  Potency: inactive
[6]
  Potency: inactive
[7]
  outcome: inactive
[19]
  Potency: inactive
[8]
  Potency: inactive
[9]
  Potency: inactive
[10]
  Potency: inactive
[11]
  Potency: inactive
[12]
  outcome: inactive
[15]
  Potency: inactive
[16]
  Potency: inactive
[17]
  Potency: inactive
[18]
  Potency: inactive

## CCc1cccc(C)c1N(C(=O)CS(=O)(=O)O)C(C)COC (configuration not stated)
[1]
  Potency: inactive
[2]
  Potency: inactive
[3]
  Potency: inactive
[4]
  Potency: inactive
[5]
  Potency: inactive
[7]
  outcome: inactive
[8]
  Potency: inactive
[9]
  Potency: inactive
[10]
  Potency: inactive
[11]
  Potency: inactive
[12]
  outcome: inactive
[13]
  Potency: inactive
[14]
  Potency: inactive
[15]
  Potency: inactive
[16]
  Potency: inactive
[18]
  Potency: inactive
